# Test results: PubChem BioAssay (Tox21)
# Values without a mark were called inactive. Records with an inconclusive call do not appear. A call without a number means that no potency is given here. Active and inactive are the calls of the source. Unless noted, calls follow the shape of the dose curve; as a rule, active = well fitted curve in the direction sought with a large enough effect in the repeat runs; inconclusive = weak or mixed curves; inactive = no such curve, though single readings can be large; an effect the other way counts as inactive or inconclusive.
# Tests used:
# [1] = Human pregnane X receptor (PXR) small molecule agonists, qHTS cell viability counter screen (AID 1346977); settings: PXR-Luc HepG2 viability, CellTiter-Fluor, 24 h; series mostly up to 92.4 µM; also: nearly all actives have a fitted effect of over 50% in size
# How it was run: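 HepG2 cells stably carrying the PXR-Luc reporter are cultured with 5% charcoal-stripped FBS and treated with compounds for 24hr. CellTiter-Fluor is added at 23hr and fluorescence is read after 1hr.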
# [2] = Caspase-3/7 induction in HepG2 cells by small molecules, qHTS assay (AID 1346978); settings: HepG2 caspase-3/7 activation, Caspase-Glo luminescence, 17 h; series mostly up to 92.4 µM; also: nearly all actives have a fitted effect of over 15% in size
# How it was run: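 Caspase-3/7 induction was measured by Caspase-Glo 3/7 luminescence (30 min, room temperature) after a 17 hr compound exposure of wild-type HepG2 cells seeded at 2,000 per well and pre-incubated 5 hr.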
# [3] = Caspase-3/7 induction in CHO-K1 cells by small molecules, qHTS assay (AID 1346980); settings: CHO-K1 caspase-3/7 induction, Caspase-Glo luminescence, 17 h; series mostly up to 92.4 µM; also: nearly all actives have a fitted effect of over 15% in size
# How it was run: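 Luminescent Caspase-Glo 3/7 read (30min, room temperature) quantified apoptosis induction. Cells were wild-type CHO-K1, treated with compound for 17hr at 37 C and 5% CO2.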
# [4] = Caspase-3/7 induction in HepG2 cells by small molecules, qHTS cell viability counter screen (AID 1346981); settings: CellTiter-Fluor fluorescence, 17 h; series mostly up to 92.4 µM; also: nearly all actives have a fitted effect of over 30% in size
# How it was run: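 In this quantitative HTS counter screen, compounds delivered in DMSO were left on unmodified HepG2 cells for 16 hr at 37 C. Viability was then determined fluorometrically with CellTiter-Fluor, in parallel with caspase-3/7 induction in the same wells.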
# [5] = biological target: Nuclear receptor subfamily 1 group I member 2 (Homo sapiens) (UniProt O75469); assay: Human pregnane X receptor (PXR) small molecule agonists, qHTS assay (AID 1346982); settings: PXR-Luc HepG2, CYP3A4 luciferase reporter, 24 h; series mostly up to 92.4 µM; also: nearly all actives have a fitted effect of over 35% in size; also: potency is read from the fitted curve at half-maximal effect
# Nuclear receptor subfamily 1 group I member 2 (Homo sapiens), sequence (O75469 whole entry, looked up): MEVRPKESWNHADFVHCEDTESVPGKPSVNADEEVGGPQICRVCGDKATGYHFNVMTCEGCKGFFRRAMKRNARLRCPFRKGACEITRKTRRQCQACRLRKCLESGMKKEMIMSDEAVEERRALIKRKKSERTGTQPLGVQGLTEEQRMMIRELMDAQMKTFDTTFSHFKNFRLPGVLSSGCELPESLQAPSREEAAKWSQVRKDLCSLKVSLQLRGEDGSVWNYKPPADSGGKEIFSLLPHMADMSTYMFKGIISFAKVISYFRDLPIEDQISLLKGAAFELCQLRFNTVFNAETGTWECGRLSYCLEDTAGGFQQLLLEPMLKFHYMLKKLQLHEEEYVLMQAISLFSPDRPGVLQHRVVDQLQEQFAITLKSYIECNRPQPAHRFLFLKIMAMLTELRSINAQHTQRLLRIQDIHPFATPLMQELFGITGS
# How it was run: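 Reporter HepG2 cells expressing PXR-Luc are cultured in charcoal-stripped FBS (5%), treated with compounds for 24 hr at 37 C, and assayed by ONE-Glo luminescence after 30 min at room temperature.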
# [6] = biological target: Acetylcholinesterase (Homo sapiens) (UniProt P22303); assay: Acetylcholinesterase (AChE) small molecule antagonists: colormetric cell-based qHTS assay (AID 1347395; calls by dose curve; also: nearly all actives have a fitted effect of over 30% in size); settings: SH-SY5Y cells AChE activity, colorimetric (Ellman); series mostly up to 115 µM
# Acetylcholinesterase (Homo sapiens), sequence (P22303 whole entry, looked up): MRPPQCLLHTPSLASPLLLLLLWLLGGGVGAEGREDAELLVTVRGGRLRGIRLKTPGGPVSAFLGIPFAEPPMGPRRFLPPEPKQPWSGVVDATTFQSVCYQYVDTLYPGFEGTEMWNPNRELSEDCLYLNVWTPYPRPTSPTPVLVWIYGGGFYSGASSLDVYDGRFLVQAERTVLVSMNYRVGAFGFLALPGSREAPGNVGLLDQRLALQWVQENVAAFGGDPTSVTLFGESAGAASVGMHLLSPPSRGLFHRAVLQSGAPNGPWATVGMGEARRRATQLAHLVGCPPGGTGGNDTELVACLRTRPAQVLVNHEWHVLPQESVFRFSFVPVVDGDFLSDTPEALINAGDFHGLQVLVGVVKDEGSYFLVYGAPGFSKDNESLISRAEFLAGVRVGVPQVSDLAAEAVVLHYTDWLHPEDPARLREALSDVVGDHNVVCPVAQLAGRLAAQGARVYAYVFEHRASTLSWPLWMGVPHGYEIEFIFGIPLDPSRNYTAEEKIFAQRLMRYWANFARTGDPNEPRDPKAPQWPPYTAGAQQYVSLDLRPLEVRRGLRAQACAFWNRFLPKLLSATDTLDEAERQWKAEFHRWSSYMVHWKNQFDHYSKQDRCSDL
# How it was run: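 Quantitative HTS in attached SH-SY5Y cells: 30 min compound exposure, then 90 min with acetylthiocholine and DTNB at 37 C; colour from thiocholine reports AChE activity.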
# [7] = biological target: Acetylcholinesterase (Homo sapiens) (UniProt P22303); assay: Acetylcholinesterase (AChE) small molecule antagonists: enzyme-based qHTS assay (AID 1347397; calls by dose curve; also: nearly all actives have a fitted effect of over 55% in size); settings: Potency: AChE enzyme activity inhibition; outcome: AChE enzyme activity inhibition; series mostly up to 115 µM
# How it was run: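 First, recombinant human AChE (50 mU/mL as dispensed) received test compound or DMSO. Second, plates stood 30 min at room temperature. Third, DTNB and acetylthiocholine were added, followed by 10 min at room temperature and colorimetric detection.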
# [8] = biological target: Acetylcholinesterase (Homo sapiens) (UniProt P22303); assay: Acetylcholinesterase (AChE) small molecule antagonists: enzyme-based qHTS assay with human liver microsomes (AID 1347399; calls by dose curve; also: nearly all actives have a fitted effect of over 60% in size); settings: Potency: qHTS inhibition; outcome: qHTS inhibition; series mostly up to 115 µM
# How it was run: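 Recombinant human AChE (50 mU/mL in the enzyme mix) and human liver microsomes (0.25 mg/mL final) were preincubated with compound and NADPH (0.25 mg/mL final) for 30 min at 37 C. Acetylthiocholine/DTNB was then added; thiocholine was read colorimetrically after 10 min at room temperature.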
# [9] = biological target: Cytochrome P450 2C19 (Homo sapiens) (UniProt P33261); assay: Cytochrome P450 Family 2 Subfamily C Member 19 (CYP2C19) small molecule antagonists: luciferase reporter qHTS assay (AID 1671197); settings: P450-Glo CYP2C19 enzyme, luciferin luminescence, 1 h; series mostly up to 115 µM; also: nearly all actives have a fitted effect of over 65% in size; also: potency is read from the fitted curve at half-maximal effect
# Cytochrome P450 2C19 (Homo sapiens), sequence (P33261 whole entry, looked up): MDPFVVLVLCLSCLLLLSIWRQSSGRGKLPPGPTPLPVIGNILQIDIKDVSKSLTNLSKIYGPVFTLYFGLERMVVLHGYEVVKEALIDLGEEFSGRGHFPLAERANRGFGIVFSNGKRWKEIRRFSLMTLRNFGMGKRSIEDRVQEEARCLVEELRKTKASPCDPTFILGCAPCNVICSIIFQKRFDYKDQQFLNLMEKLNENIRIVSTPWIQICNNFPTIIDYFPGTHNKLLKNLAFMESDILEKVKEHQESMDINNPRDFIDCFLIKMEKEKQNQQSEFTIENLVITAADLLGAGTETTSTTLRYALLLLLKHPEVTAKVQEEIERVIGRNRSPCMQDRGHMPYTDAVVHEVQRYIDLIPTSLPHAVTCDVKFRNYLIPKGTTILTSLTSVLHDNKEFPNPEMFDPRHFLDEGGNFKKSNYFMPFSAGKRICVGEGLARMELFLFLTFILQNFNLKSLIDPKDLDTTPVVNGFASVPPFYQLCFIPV
# How it was run: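 P450-Glo CYP2C19 system: enzyme-substrate mix with compound 10 min at room temperature, then NADPH regeneration solution, 1 h at 37C. Proluciferin-to-luciferin conversion detected by luminescence after 20 min with detection reagent; ketoconazole as positive control.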
# [10] = biological target: Cytochrome P450 2C9 (Homo sapiens) (UniProt P11712); assay: Cytochrome P450 Family 2 Subfamily C Member 9 (CYP2C9) small molecule antagonists: luciferase reporter qHTS assay (AID 1671198); settings: P450-Glo CYP2C9 enzyme assay, luciferin luminescence; series mostly up to 115 µM; also: nearly all actives have a fitted effect of over 50% in size; also: potency is read from the fitted curve at half-maximal effect
# Cytochrome P450 2C9 (Homo sapiens), sequence (P11712 whole entry, looked up): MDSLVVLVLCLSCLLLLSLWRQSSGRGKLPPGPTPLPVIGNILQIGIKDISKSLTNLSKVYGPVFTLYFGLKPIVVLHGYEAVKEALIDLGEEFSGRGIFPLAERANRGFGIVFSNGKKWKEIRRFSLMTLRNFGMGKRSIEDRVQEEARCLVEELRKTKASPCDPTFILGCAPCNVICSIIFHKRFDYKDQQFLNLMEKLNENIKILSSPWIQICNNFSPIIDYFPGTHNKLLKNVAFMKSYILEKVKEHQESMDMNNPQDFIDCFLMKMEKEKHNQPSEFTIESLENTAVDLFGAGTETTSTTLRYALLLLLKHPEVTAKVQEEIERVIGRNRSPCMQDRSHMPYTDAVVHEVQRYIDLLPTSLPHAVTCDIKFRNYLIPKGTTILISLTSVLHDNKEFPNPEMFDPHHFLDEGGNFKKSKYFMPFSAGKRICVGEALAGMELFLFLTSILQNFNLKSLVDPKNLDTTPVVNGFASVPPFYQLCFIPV
# How it was run: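 Enzyme-substrate mix preincubated with compound 10 min at room temperature; reaction started with NADPH regeneration solution, 1 h 37C. Luminescent luciferin product read after 20 min detection reagent.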
# [11] = biological target: Voltage-gated inwardly rectifying potassium channel KCNH2 (Homo sapiens) (UniProt Q12809); assay: Human Ether-a-go-go-Related Gene (hERG) channel small molecule antagonists: fluorescence cell-based qHTS assay (AID 1671200); settings: hERG-U2OS cells, FluxOR thallium flux fluorescence; series mostly up to 76.8 µM;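 also: hERG-expressing U2OS cells given a thallium stimulus after FluxOR II dye loading; nearly all actives have a fitted effect of over 50% in size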
# Voltage-gated inwardly rectifying potassium channel KCNH2 (Homo sapiens), sequence (Q12809 whole entry, looked up): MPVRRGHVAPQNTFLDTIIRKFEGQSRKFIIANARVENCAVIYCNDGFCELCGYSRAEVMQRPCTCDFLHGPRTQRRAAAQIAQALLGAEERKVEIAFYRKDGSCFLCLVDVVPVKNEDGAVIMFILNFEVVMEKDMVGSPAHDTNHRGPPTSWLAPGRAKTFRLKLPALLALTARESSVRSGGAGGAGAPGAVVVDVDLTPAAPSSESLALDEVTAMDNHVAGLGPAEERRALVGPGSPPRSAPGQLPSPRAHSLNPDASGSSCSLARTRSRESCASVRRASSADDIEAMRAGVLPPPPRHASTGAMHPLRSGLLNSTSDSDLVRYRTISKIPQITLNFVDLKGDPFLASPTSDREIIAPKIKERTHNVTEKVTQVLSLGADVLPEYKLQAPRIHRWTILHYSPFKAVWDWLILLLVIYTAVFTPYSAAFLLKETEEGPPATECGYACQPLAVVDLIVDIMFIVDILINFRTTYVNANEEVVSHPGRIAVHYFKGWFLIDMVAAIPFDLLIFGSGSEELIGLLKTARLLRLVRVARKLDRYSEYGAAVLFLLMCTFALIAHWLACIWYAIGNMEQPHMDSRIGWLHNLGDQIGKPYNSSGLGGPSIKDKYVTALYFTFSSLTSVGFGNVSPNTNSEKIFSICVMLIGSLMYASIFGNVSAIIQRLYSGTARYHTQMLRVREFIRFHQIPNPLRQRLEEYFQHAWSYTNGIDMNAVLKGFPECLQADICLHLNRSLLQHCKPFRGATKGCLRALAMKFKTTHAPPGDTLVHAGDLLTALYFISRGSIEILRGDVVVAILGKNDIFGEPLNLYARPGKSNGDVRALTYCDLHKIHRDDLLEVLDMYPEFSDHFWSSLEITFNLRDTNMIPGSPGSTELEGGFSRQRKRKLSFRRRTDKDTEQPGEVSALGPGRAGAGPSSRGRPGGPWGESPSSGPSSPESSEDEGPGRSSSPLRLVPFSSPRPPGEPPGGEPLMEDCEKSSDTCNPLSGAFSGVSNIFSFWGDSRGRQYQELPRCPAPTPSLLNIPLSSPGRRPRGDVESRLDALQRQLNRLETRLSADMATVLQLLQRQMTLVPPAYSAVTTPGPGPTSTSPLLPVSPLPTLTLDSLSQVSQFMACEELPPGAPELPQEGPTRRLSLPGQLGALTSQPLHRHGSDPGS
# How it was run: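 First, 1000 cells per well are seeded and cultured overnight at 37 C. Next, FluxOR II dye is loaded for 1 h at room temperature, protected from light. After 10 more minutes, stimulus is added and fluorescence is read.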
# [12] = biological target: Cytochrome P450 3A4 (Homo sapiens) (UniProt P08684); assay: Cytochrome P450 Family 3 Subfamily A Member 4 (CYP3A4) small molecule antagonists: luciferase reporter qHTS assay (AID 1671201); settings: P450-Glo CYP3A4 enzyme, luciferin luminescence, 1 h; series mostly up to 115 µM; also: nearly all actives have a fitted effect of over 50% in size
# Cytochrome P450 3A4 (Homo sapiens), sequence (P08684 whole entry, looked up): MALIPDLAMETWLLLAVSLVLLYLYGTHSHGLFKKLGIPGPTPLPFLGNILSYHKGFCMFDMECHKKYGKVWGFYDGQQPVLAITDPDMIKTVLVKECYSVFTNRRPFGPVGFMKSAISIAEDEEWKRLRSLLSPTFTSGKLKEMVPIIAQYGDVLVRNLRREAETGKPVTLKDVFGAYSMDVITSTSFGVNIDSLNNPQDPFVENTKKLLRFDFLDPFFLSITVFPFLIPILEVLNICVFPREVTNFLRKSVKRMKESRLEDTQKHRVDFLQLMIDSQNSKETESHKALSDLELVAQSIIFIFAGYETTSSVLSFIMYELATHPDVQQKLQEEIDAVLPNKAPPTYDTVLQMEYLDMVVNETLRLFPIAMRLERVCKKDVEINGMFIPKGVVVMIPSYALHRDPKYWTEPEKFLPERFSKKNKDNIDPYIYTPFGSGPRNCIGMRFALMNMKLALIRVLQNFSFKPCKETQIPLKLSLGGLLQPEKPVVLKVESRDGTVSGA
# How it was run: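 Enzyme and proluciferin substrate are mixed with test chemicals for 10 min, then NADPH regeneration system drives turnover for 1 h at room temperature. A detection reagent halts the reaction; luminescence after 20 min gives relative activity.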
# [13] = biological target: Nuclear receptor subfamily 1 group I member 2 (Rattus norvegicus) (UniProt Q9R1A7); assay: Rat pregnane X receptor (rPXR) activation by small molecules, qHTS assay (AID 1346983); settings: rPXR luciferase reporter cells, One-Glo luminescence, 24 h; active compounds read high; also: nearly all actives have a fitted effect of over 20% in size
# How it was run: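 Luminescent readout (One-Glo luciferase, 30 min room temperature) followed 24 hr compound treatment at 37 C of rPXR cells plated 2,000 per well and preincubated 5hr; qHTS format with compounds delivered in DMSO.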
# [14] = biological target: Nuclear receptor subfamily 1 group I member 2 (Homo sapiens) (UniProt O75469); assay: CYP3A4 induction through human pregnane X receptor (PXR) by small molecules, qHTS assay (AID 1346984); settings: DPX-2 HepG2 PXR, CYP3A4-luciferin luminescence, 24 h; series mostly up to 46.1 µM; also: nearly all actives have a fitted effect of over 40% in size
# How it was run: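 Induction measured in HepG2-based DPX-2 cells co-expressing human PXR and a CYP3A4 promoter-driven luciferase. After a 24-hour compound exposure, cells received CYP3A4 luciferin substrate at 3uM final for 3 hours, and light output was then recorded.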
# [15] = biological target: Nuclear receptor subfamily 1 group I member 2 (Homo sapiens) (UniProt O75469); assay: Human pregnane X receptor (PXR) activation by small molecules, qHTS assay (AID 1346985); settings: DPX-2 HepG2 CYP3A4-luciferase, 24 h; series mostly up to 38.3 µM; also: nearly all actives have a fitted effect of over 40% in size
# How it was run: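 DPX-2 cells (HepG2 co-transfected with a PXR response element and a CYP3A4-promoter luciferase construct) were seeded at 2,000 per well, rested 5 hr at 37C, then exposed to DMSO-dissolved compounds for 24 hr. Activation was read as luciferase luminescence.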
# [16] = biological target: Cytochrome P450 1A2 (Homo sapiens) (UniProt P05177); assay: Cytochrome P450 Family 1 Subfamily A Member 2 (CYP1A2) small molecule antagonists: luciferase reporter qHTS assay (AID 1671199); settings: P450-Glo CYP1A2 enzyme, luciferin luminescence, 1 h; series mostly up to 115 µM; also: nearly all actives have a fitted effect of over 50% in size; also: potency is read from the fitted curve at half-maximal effect
# Cytochrome P450 1A2 (Homo sapiens), sequence (P05177 whole entry, looked up): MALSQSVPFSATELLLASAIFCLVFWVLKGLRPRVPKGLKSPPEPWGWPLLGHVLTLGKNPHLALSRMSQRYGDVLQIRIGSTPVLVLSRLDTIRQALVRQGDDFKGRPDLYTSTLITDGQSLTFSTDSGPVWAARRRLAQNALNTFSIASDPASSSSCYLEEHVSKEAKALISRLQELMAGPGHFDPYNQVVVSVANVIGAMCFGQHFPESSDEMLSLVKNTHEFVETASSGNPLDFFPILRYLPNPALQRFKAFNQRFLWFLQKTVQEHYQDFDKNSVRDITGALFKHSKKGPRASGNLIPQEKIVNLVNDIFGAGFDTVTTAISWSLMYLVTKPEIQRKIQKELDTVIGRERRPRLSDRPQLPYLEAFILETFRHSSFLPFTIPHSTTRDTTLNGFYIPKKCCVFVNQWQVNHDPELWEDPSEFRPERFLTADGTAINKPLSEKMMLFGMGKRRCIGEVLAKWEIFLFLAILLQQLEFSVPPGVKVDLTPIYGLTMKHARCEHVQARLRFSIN
# How it was run: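 Steps: enzyme-substrate mix dispensed; test compounds and furafylline control pinned in; 10 min room temperature; NADPH regeneration solution added, 1 h; reaction stopped with luciferin detection reagent; luminescence read after 20 min.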
# [17] = biological target: Acetylcholinesterase (Homo sapiens) (UniProt P22303); assay: Acetylcholinesterase (AChE) small molecule antagonists: fluorescence cell-based qHTS assay (AID 1347398; calls by dose curve; also: nearly all actives have a fitted effect of over 50% in size); settings: SH-SY5Y cells; Potency: AChE activity; outcome: AChE activity; series mostly up to 115 µM
# How it was run: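 Homogeneous quantitative HTS format. SH-SY5Y cells seeded at 2,000 per well settle overnight at 37 C. Compound pretreatment runs 30 min (37 C, 5% CO2); substrate/probe mix then reacts 40 min at RT before reading 490/520 nm.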
# [18] = biological target: Cytochrome P450 2D6 (Homo sapiens) (UniProt P10635); assay: Cytochrome P450 Family 2 Subfamily D Member 6 (CYP2D6) small molecule antagonists: luciferase reporter qHTS assay (AID 1671196); settings: P450-Glo CYP2D6 enzyme assay, luciferin luminescence, 1 h; series mostly up to 115 µM; also: nearly all actives have a fitted effect of over 50% in size; also: potency is read from the fitted curve at half-maximal effect
# Cytochrome P450 2D6 (Homo sapiens), sequence (P10635 whole entry, looked up): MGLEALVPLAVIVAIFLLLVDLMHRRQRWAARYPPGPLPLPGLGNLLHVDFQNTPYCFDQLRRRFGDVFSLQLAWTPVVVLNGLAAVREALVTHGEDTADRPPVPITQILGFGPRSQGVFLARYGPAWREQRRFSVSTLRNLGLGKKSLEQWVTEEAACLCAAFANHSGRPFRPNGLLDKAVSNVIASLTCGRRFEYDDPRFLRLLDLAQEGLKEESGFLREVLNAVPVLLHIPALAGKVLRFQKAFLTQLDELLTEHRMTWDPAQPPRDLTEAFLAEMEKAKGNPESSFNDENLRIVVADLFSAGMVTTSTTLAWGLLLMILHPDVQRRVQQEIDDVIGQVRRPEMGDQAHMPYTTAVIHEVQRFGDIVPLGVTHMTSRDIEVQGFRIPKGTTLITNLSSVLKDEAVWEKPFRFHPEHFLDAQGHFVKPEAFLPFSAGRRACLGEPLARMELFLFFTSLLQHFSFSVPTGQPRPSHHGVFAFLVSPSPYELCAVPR
# How it was run: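 Test chemicals meet CYP2D6 plus proluciferin substrate (10 min, RT); NADPH regenerating solution then drives turnover for 1 h. Detection reagent halts the reaction; luminescence measured after 20 min.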
# [19] = Caspase-3/7 induction in CHO-K1 cells by small molecules, qHTS cell viability counter screen (AID 1346979); settings: CellTiter-Fluor fluorescence, 17 h; series mostly up to 92.4 µM; also: nearly all actives have a fitted effect of over 35% in size
# How it was run: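 Seeding: 1,500 CHO-K1 cells/well. Rest: 5hr, 37C. Treatment: compounds in DMSO, 16hr. Read: CellTiter-Fluor, 1hr, fluorescence.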
Compound,Potency [1],outcome [2],outcome [3],Potency [4],Potency [5],Potency [6],Potency [7],Potency [8],Potency [9],Potency [10],Potency [11],Potency [12],max activation [13] [%],Potency [14],Potency [15],Potency [16],Potency [17],Potency [18],Potency [19]
O=C(O)C(Cl)Br (centres undefined),inactive,inactive,inactive,inactive,inactive,inactive,inactive,inactive,inactive,inactive,inactive,inactive,,,,,,,
CCCN1CCC[C@@H]2Cc3nc(N)ncc3C[C@H]21,inactive,inactive,,,inactive,,,inactive,inactive,,inactive,inactive,-1.3,inactive,inactive,inactive,,,
Clc1ccc(C(Cl)(Cl)Cl)cn1,inactive,inactive,,inactive,inactive,inactive,inactive,inactive,inactive,inactive,inactive,,,,,7.96 µM (active),inactive,,
COC(=O)c1ccc(CBr)cc1,inactive,,inactive,inactive,55.1 µM (active),inactive,inactive,inactive,,,inactive,,,,,36 µM (active),inactive,64 µM (active),
CCOC(=O)CCl,inactive,inactive,,inactive,,inactive,inactive,inactive,inactive,inactive,inactive,inactive,,,,inactive,inactive,inactive,
CCOC1Oc2ccc(OS(C)(=O)=O)cc2C1(C)C (centres undefined),inactive,inactive,inactive,inactive,21.5 µM (active),inactive,inactive,inactive,3.96 µM (active),,inactive,inactive,,,,35.3 µM (active),,35.3 µM (active),
CCc1cc(OC)c(C[C@H](C)N)cc1OC,,inactive,inactive,inactive,inactive,,,,inactive,,inactive,,,,,20.9 µM (active),,4.16 µM (active),inactive
NC1(c2ccccc2)CCCCC1,,inactive,,inactive,inactive,inactive,inactive,inactive,,,inactive,inactive,,,,inactive,inactive,31.4 µM (active),inactive
CC[C@H](O)C(C[C@H](C)N(C)C)(c1ccccc1)c1ccccc1,,inactive,inactive,inactive,inactive,inactive,inactive,inactive,inactive,inactive,inactive,,,,,inactive,,1.44 µM (active),
[P]#[In],,inactive,inactive,inactive,inactive,,,inactive,inactive,inactive,inactive,inactive,,,,inactive,,,inactive
C=CC=O,inactive,inactive,,inactive,inactive,inactive,inactive,inactive,inactive,inactive,inactive,inactive,,,,inactive,inactive,inactive,
CC(Cc1ccccc1)NCCn1cnc2c1c(=O)n(C)c(=O)n2C (centres undefined),inactive,inactive,,inactive,inactive,inactive,,inactive,78.7 µM (active),inactive,inactive,,,,,inactive,,4.96 µM (active),
C=CCC1(C(C)CC)C(=O)NC(=O)NC1=O (centres undefined),inactive,inactive,inactive,inactive,inactive,inactive,inactive,inactive,,,inactive,,,,,21.9 µM (active),,,
O=c1[nH]c2ccccc2n1C1CCNCC1,inactive,inactive,inactive,inactive,inactive,inactive,,inactive,,,inactive,inactive,,,,,inactive,30.9 µM (active),
O=P(O)(O)c1ccccc1,inactive,inactive,inactive,inactive,inactive,inactive,inactive,inactive,inactive,inactive,inactive,inactive,,,,inactive,,,
C(COCC1CO1)OCC1CO1 (centres undefined),inactive,inactive,,inactive,48.6 µM (active),inactive,inactive,inactive,inactive,inactive,inactive,,,,,inactive,,,
CON(C)C(=O)Nc1ccc(Br)c(Cl)c1,inactive,inactive,inactive,inactive,27.3 µM (active),inactive,,inactive,28.3 µM (active),63.3 µM (active),inactive,,,,,1.78 µM (active),inactive,inactive,
